Read-out in assay [1]: ABC Transporter (ABCB1), ABCB1 (gene 5243)
Kind of assay: CLD_ABCB1_6hr: CellzDirect (CLD) Gene Expression Assay for ABC Transporter (ABCB1) at 6 hours (AID 2283659).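 Also: hits raise ABCB1 transcript above the DMSO vehicle baseline.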 The procedure, abridged:
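ABCB1 transcript measured by quantitative nuclease protection assay, chemiluminescent read-out, 6 h after dosing human hepatocyte cultures (0.2% DMSO vehicle, daily redosing). Activity fitted as increase over DMSO baseline; cytotoxicity flagged by phase-contrast morphology.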

Read-out in assay [2]: Broad substrate specificity ATP-binding cassette transporter ABCG2 (Homo sapiens) (UniProt Q9UNQ0)
Kind of assay: CLD_ABCG2_6hr: CellzDirect (CLD) Gene Expression Assay for ABC Transporter (ABCG2) at 6 hours (AID 2283660). In a few lines:
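ABCG2 mRNA induction measured by qNPA chemiluminescence in human primary hepatocyte cultures, 6 h post-dose. Chemicals tested at several concentrations against a 0.2% DMSO vehicle; positive-direction fit relative to DMSO.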

Read-out in assay [3]: xenobiotic metabolism (CYP1A1), CYP1A1 (gene 1543)
The experiment in a line: CLD_CYP1A1_6hr: CellzDirect (CLD) Gene Expression Assay for xenobiotic metabolism (CYP1A1) at 6 hours (AID 2283661).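 As to AC50: potency for transcript induction above DMSO vehicle baseline.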 In a few lines:
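Read-out 6 h post-dose: qNPA chemiluminescent quantitation of transcript induction against 0.2% DMSO. Cells were cultured primary human hepatocytes from two separate donor preparations; phase-contrast morphology annotated apparent cytotoxicity.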

The test system of assay [4] is Thyroperoxidase (TPO), gene 54314. Kind of assay: CCTE_Simmons_AUR_rTPO: CCTE's Amplex UltraRed Assay for Thyroperoxidase (TPO) Inhibition, Simmons Lab (AID 2283662).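 As to AC50: potency for loss of signal meaning inhibition of peroxidase activity.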 The procedure, abridged:
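Rat thyroid microsomal TPO + 25 uM AUR in 200 mM K phosphate; cpd 5 nM–87.5 uM [final], 8 conc, 0.5% DMSO; 300 uM H2O2 starts rxn; 37C dark 30 min; endpoint FI 544/590 nm; n=3.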

Assay [5] is described as follows: Tanguay_ZF_120hpf_TR_legacy: (Legacy) Oregon State University Tanguay Lab 120 Hour Post-fertilization zebrafish Assay for Touch Response (AID 2283667). In a few lines: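 Binary touch-response endpoint in larvae at 120 hpf after static waterborne exposure from embryo stage (28°C, 0.64% DMSO vehicle, 5 uM trimethyltin chloride as positive control); embryos dead at 24 or 120 hpf excluded; fitted as gain versus DMSO.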

Read-out in assay [6]: glucuronosyltransferase (UGT1A1), UGT1A1 (gene 54658)
Kind of assay: CLD_UGT1A1_6hr: CellzDirect (CLD) Gene Expression Assay for glucuronosyltransferase (UGT1A1) at 6 hours (AID 2283672). In a few lines:
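UGT1A1 mRNA induction, read by quantitative nuclease protection assay, 6 h after dosing primary human hepatocytes (two donors, 0.2% DMSO vehicle). Gain of signal fitted relative to vehicle.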

Read-out in assay [7]: Cytochrome P450 2B6 (Homo sapiens) (UniProt P20813)
The experiment in a line: CLD_CYP2B6_6hr: CellzDirect (CLD) Gene Expression Assay for xenobiotic metabolism (CYP2B6) at 6 hours (AID 2283677).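 Also: actives raise CYP2B6 transcript above DMSO baseline so AC50 marks an inducer.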 The procedure, abridged: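 CYP2B6 transcript levels, read by chemiluminescent qNPA, were fitted for increase versus DMSO baseline; cultured human liver hepatocytes from two donor preparations were harvested 6 h after exposure to test chemicals at multiple concentrations.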

Assay [8] is described as follows: CCTE_Padilla_ZF_144hpf_TERATOSCORE: (Legacy) CCTE's 144 Hour Post-fertilization zebrafish Assay Teratoscore, Padilla Lab (AID 2283679; active = hit-call score of the fitted dose curve at least 0.9, where 1 is the maximum; inactive = score below 0.9;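 as to AC50: zebrafish embryos with chorions exposed by immersion from 6-8 hpf to 5 dpf with daily renewal; teratogenicity score from eye scoring of death hatching and malformations at 144 hpf; higher score means more developmental defects relative to DMSO baseline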). The procedure, abridged:
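Larvae scored by eye at 144 hpf for death, hatching and malformations after a day in clean Hanks'. Before that, daily-renewed exposure at 80 uM (0.4% DMSO, 26C) from roughly 6-8 hpf through 5 dpf, 4 embryos per chemical.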

Read-out in assay [9]: HMG-CoA synthase (HMGCS2), HMGCS2 (gene 3158)
The experiment in a line: CLD_HMGCS2_6hr: CellzDirect (CLD) Gene Expression Assay for HMG-CoA synthase (HMGCS2) at 6 hours (AID 2283682).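 Also: actives raise HMGCS2 transcript above the 0.2% DMSO vehicle baseline.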 In a few lines: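 HMGCS2 transcript induction read by quantitative nuclease protection with chemiluminescence, 6 h after dosing of primary human hepatocytes. Baseline was 0.2% DMSO vehicle; phase-contrast morphology gave a yes/no cytotoxicity annotation.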

Read-out in assay [10]: xenobiotic metabolism (CYP1A2), CYP1A2 (gene 1544)
Kind of assay: CLD_CYP1A2_6hr: CellzDirect (CLD) Gene Expression Assay for xenobiotic metabolism (CYP1A2) at 6 hours (AID 2283663).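 As to AC50: potency is for induction meaning a rise in mRNA above DMSO.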 The procedure, abridged:
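mRNA levels quantified by quantitative nuclease protection assay with chemiluminescence, 6 h after dosing human primary hepatocyte cultures (two donors) across several concentrations, vehicle 0.2% DMSO. Induction fitted upward versus DMSO; phase-contrast cytotoxicity annotated.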

Read-out in assay [11]: xenobiotic metabolism (CYP1A1), CYP1A1 (gene 1543)
Kind of assay: CLD_CYP1A1_24hr: CellzDirect (CLD) Gene Expression Assay for xenobiotic metabolism (CYP1A1) at 24 hours (AID 2283673).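 Also: CYP1A1 mRNA level by quantitative nuclease protection with chemiluminescence.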 In a few lines:
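Transcript levels were read at 24 h by qNPA chemiluminescence in human liver primary cells. Cells got daily fresh dosing at multiple concentrations (vehicle 0.2% DMSO). Induction fitted upward against DMSO; phase-contrast cytotoxicity annotated.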

Read-out in assay [12]: Glyceraldehyde-3-phosphate dehydrogenase (Homo sapiens) (UniProt P04406)
Kind of assay: CLD_GAPDH_6hr: CellzDirect (CLD) Gene Expression Assay for Baseline Control (Glyceraldehyde 3-phosphate dehydrogenase) at 6 hours (AID 2283681).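 Also: active means increased signal relative to DMSO vehicle.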 The procedure, abridged:
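GAPDH baseline-control readout from qNPA (S1 nuclease digestion, probe hybridization, chemiluminescence) in lysates of cultured human hepatocytes harvested 6 h post-dosing. Chemicals tested at multiple concentrations versus 0.2% DMSO vehicle; microscopy-based cytotoxicity flagged yes/no.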

Read-out in assay [13]: sulfotransferase (SULT2A), SULT2A1 (gene 6822)
Kind of assay: CLD_SULT2A_6hr: CellzDirect (CLD) Gene Expression Assay for sulfotransferase (SULT2A) at 6 hours (AID 2283669). The procedure, abridged:
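Measured 6 h after dosing, SULT2A1 mRNA in human hepatocyte lysates was quantified by S1 nuclease protection with chemiluminescent detection. Increases fitted against 0.2% DMSO vehicle baseline; phase-contrast cytotoxicity recorded yes/no.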

Read-out in assay [14]: solute carrier (SLC10A1), SLC10A1 (gene 6554)
The experiment in a line: LTEA_HepaRG_SLC10A1: Life Technologies and Expression Analysis (LTEA) Assay for solute carrier (SLC10A1) using HepaRG (AID 2283657; active = hit-call score of the fitted dose curve at least 0.9, where 1 is the maximum; inactive = score below 0.9). To be noted: mRNA level, 48 h; actives raise or lower the signal. In a few lines: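 SLC10A1 transcript measured by TaqMan qRT-PCR, housekeeping-normalised, after 48 h chemical treatment of human HepaRG cells. Eight concentrations (half-log, max 100 uM, 0.5% DMSO vehicle) in duplicate; fitted bidirectionally against DMSO baseline.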

Read-out in assay [15]: matrix metalloproteinase-1 (MMP1), MMP1 (gene 4312)
Kind of assay: LTEA_HepaRG_MMP1: Life Technologies and Expression Analysis (LTEA) Assay for matrix metalloproteinase-1 (MMP1) using HepaRG (AID 2283658; active = hit-call score of the fitted dose curve at least 0.9, where 1 is the maximum; inactive = score below 0.9). To be noted: mRNA level, 48 h; actives raise or lower the signal. In a few lines: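 Differentiated human HepaRG cells, 48 h post-plating in serum-free induction medium, were exposed 48 h to eight half-log concentrations topping at 100 uM in 0.5% DMSO, duplicate. MMP1 mRNA measured by Fluidigm TaqMan qRT-PCR, normalized to ACTB, GAPDH, POLR2A; bidirectional fits versus DMSO.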

Read-out in assay [16]: Cytochrome P450 (CYP24A1_1), CYP24A1 (gene 1591)
The experiment in a line: LTEA_HepaRG_CYP24A1_1: Life Technologies and Expression Analysis (LTEA) Assay for Cytochrome P450 (CYP24A1_1) using HepaRG (AID 2283671; active = hit-call score of the fitted dose curve at least 0.9, where 1 is the maximum; inactive = score below 0.9). To be noted: mRNA level, 48 h; actives raise or lower the signal. In a few lines:
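Differentiated human HepaRG cells were exposed in duplicate for 48 h in serum-free induction medium to eight concentrations (top 100 uM, half-log steps, 0.5% DMSO). CYP24A1 mRNA was quantified by TaqMan qRT-PCR, normalized to ACTB, GAPDH and POLR2A, and fitted bidirectionally versus DMSO.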

Read-out in assay [17]: ABC Transporter (ABCB11), ABCB11 (gene 8647)
The experiment in a line: CLD_ABCB11_6hr: CellzDirect (CLD) Gene Expression Assay for ABC Transporter (ABCB11) at 6 hours (AID 2283675).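 Also: hits raise ABCB11 mRNA level so AC50 marks induction.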 In a few lines:
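Read-out was ABCB11 mRNA gain of signal by quantitative nuclease protection assay, relative to 0.2% DMSO vehicle, 6 h post-dose. Cells were primary human hepatocytes from two donors, treated across multiple concentrations; phase-contrast cytotoxicity noted yes/no.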

Read-out in assay [18]: Cytochrome P450 3A4 (Homo sapiens) (UniProt P08684)
The experiment in a line: CLD_CYP3A4_6hr: CellzDirect (CLD) Gene Expression Assay for xenobiotic metabolism (CYP3A4) at 6 hours (AID 2283680). The procedure, abridged: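 CYP3A4 mRNA induction, 6 h after dosing of cultured primary human hepatocytes from two donors, read by quantitative nuclease protection (qNPA, chemiluminescence). Vehicle 0.2% DMSO as baseline; morphology-based cytotoxicity annotated yes/no.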

This passage reports outcome and AC50 results from PubChem BioAssay (EPA / NIEHS).

Results filed as inconclusive are left out. The source made the active and inactive calls. The calls were made as follows, unless noted: active = hit-call score of the fitted dose curve at least 0.9, where 1 is the maximum; inconclusive = response in the unintended direction; inactive = score below 0.9.

Broad substrate specificity ATP-binding cassette transporter ABCG2 (Homo sapiens), sequence (Q9UNQ0 whole entry, looked up): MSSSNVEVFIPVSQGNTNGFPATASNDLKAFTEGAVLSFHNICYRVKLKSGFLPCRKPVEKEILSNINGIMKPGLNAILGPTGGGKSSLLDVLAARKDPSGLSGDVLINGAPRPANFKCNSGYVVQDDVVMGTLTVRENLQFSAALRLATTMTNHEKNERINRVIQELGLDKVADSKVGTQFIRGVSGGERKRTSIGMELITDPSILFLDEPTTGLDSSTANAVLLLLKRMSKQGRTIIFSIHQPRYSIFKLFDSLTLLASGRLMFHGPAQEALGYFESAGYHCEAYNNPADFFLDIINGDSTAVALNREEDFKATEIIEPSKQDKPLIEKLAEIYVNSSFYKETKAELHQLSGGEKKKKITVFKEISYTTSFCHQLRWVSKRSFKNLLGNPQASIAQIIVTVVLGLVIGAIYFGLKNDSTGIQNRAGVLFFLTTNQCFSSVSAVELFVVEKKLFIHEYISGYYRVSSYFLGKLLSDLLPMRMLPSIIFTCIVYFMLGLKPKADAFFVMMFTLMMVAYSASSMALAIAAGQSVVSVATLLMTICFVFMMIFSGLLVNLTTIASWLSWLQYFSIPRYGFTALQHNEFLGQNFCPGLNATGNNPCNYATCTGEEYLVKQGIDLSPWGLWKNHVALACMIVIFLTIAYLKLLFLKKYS
Glyceraldehyde-3-phosphate dehydrogenase (Homo sapiens), sequence (P04406 whole entry, looked up): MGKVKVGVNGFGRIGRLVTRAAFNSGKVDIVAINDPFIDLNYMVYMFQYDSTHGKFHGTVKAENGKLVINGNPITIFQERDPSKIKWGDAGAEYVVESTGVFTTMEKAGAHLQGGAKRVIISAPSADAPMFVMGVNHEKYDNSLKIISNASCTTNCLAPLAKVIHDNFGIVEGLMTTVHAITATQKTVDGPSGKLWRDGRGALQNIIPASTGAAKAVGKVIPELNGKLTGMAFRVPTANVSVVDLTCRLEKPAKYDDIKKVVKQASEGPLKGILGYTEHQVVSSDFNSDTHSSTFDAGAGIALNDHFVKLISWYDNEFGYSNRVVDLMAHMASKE
Cytochrome P450 3A4 (Homo sapiens), sequence (P08684 whole entry, looked up): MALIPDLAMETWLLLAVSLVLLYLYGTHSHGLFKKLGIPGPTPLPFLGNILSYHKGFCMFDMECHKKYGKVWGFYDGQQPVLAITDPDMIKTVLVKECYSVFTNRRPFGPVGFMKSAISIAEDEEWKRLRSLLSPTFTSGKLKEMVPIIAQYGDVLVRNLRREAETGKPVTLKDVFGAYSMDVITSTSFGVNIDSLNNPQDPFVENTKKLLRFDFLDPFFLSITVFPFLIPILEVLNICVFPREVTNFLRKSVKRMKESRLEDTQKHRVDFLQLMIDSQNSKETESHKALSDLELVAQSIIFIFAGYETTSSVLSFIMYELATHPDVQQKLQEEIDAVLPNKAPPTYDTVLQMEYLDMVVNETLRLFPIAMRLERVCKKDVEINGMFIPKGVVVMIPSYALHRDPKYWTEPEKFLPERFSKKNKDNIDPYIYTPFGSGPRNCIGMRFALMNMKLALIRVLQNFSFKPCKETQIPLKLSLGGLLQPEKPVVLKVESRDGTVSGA

As usually defined, the AC50 is the concentration giving half of the maximal activity seen. Regarding `COC(=O)NS(=O)(=O)c1ccc(N)cc1`, the compound was called inactive in assay [1], in [2], in assay [3], in assay [5], in assay [7] and in [8]. In [9], the result was inactive. For the same compound, the AC50 is 20.2 µM (active) in [4] and 20 µM (active) in assay [6].

For the compound `CS(=O)(=O)c1ccc(C(=O)C2C(=O)CCCC2=O)c([N+](=O)[O-])c1`, the call in assay [1], in [2], in assay [3], in assay [10], in [5] and in assay [11] was inactive. The compound was classed as inactive in assay [12]. For the same compound, the concentration at half-maximal activity (AC50) was 30.6 µM (active) in [4] and 14.4 µM (active) in assay [8].

For `COc1cc(Cl)c(OC)cc1Cl`, the compound was classed as inactive in assay [1], in assay [2], in [5], in [6] and in [11]. Also, the AC50 in assay [7] is 0.618 µM (active).

`CC(C)C1(C)N=C(c2ncccc2C(=O)O)NC1=O` (stereo not drawn): the call in assay [1], in assay [2], in [5], in assay [6], in [8] and in assay [12] was inactive. Besides, the half-maximal activity concentration (AC50) in assay [3] is 1.9 µM (active); in assay [7], 0.00054 µM (active).

As for `CCOc1nc(C(Cl)(Cl)Cl)ns1`, the compound was called inactive in [1], in assay [2], in assay [4], in [5], in assay [13] and in [6]. The call in assay [8] and in assay [12] was inactive. Besides, the AC50 in assay [3] is 8.85 µM (active).

In the case of `CCCCC(C#N)(Cn1cncn1)c1ccc(Cl)cc1` (stereo not drawn), the AC50 was 83.9 µM (active) in assay [14], 3.97 µM (active) in [3], 50.7 µM (active) in assay [5] and 62.6 µM (active) in [8]. The compound was classed as inactive in [15], in assay [1], in assay [10], in [13], in assay [16] and in assay [6].

Turning to `Nc1c(Cl)c(Cl)nc(C(=O)O)c1Cl`, the compound was called inactive in [14], in assay [15], in assay [1], in [2], in assay [5] and in assay [16]. The compound was classed as inactive in [6], in [11], in [8], in [12] and in assay [9]. Further, the AC50 in assay [3] is 20 µM (active); in [10] it was 33 µM (active).

As for `CN=C=S`, the outcome in assay [14], in [15], in assay [1], in [2], in assay [3] and in [5] was inactive. The outcome in [16], in assay [6], in assay [17] and in [12] was inactive. Besides, the concentration at half-maximal activity (AC50) is 4.85 µM (active) in assay [7] and 2.93 µM (active) in assay [8].

In the case of `N#CN=C1SCCN1Cc1ccc(Cl)nc1`, the outcome in [1], in [2], in assay [3], in [5], in assay [13] and in [6] was inactive. Besides, the result in [7], in assay [8] and in assay [12] was inactive.

Regarding `CCCC(=NOCC)C1=C(O)CC(CC(C)SCC)CC1=O` (stereo not drawn), the result in [1], in [2], in assay [5], in [6], in assay [11] and in assay [8] was inactive. Moreover, in assay [12], the result was inactive. Further, the AC50 in assay [18] is 20 µM (active).
